Results: PubChem BioAssay AID1508600 (Functional Genomics Laboratory (NCATS/FGL), 2020)
In all, about 53,000 sequences went through this assay and about 3,700 (7%) were called active. Many of the other results were omitted from the sample, so actives are more common in it than they were. A number with no mark means an inactive call.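 The calls were made as follows: active = gene knockdowns whose robust z-score for IL-1 alpha signal is at least 2 or at most -2, so actives lie on both sides; inactive = the rest.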

Assay: Components of the Cytosolic LPS Sensing Pathway: Gene Identification via Genome-wide siRNA Screen;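 also: robust z of the log signal after scaling to non-targeting control siRNA wells of the plate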
Conditions: RAW264.7 macrophages, IL-1a HTRF, actives lie on both sides, screened at 100 nM (by protocol), cells primed 5 h with Pam3CSK4 first
In short: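 Three distinct siRNAs per gene were tested singly at 100 nM in RAW264.7 macrophages. Following Pam3CSK4 priming and 24 hour LipidA transfection, IL-1a secretion was read by HTRF.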

Sequence	z-score
GGGAUCUGGAUGAGGUCAATT against Tcf7l1	3.02 (active)
GGAUAUCCAAGUAAGGUGUTT against Mrpl9	-0.504
GGGAUCUAAAGGCUGAAAATT against Mark4	-0.291
GGCACUGUAGACAAACUCUTT against Stxbp1	-0.468
GGUCAAAGAACAAAAAGAATT against Muc13	-0.176
GGUGACAAACCGAUACUUGTT against Cope	-0.966
GCUCCUUAGAGAGAGUAUUTT against Sod3	-0.399
GGAAUCAUCUUCAUUGACCTT against Agpat1	0.0827
GGCAAAGAAUGCACUUUCUTT against Elapor2	-0.536
GGGAGAGAUCCUCAACAGGTT against Cdk5rap1	-0.581
GCUAGGUGCUGCUACGAAATT against Tex13c3	-0.0824
GGUGGUAAAUCGAAUUGUUTT against Tmem185b	-0.171
GGAUAUCUUCAUAUUGGUGTT against Ces1f	4 (active)
GGUUACAAAAGAACCAGAUTT against Pik3c2g	1.66
CCUCAUCGAUGCACUACCCTT against Lrfn4	-0.338
CCAUUCUUGCCUUUGUGCUTT against Cep55	-1.63
GCAGUGUAAUGUGGCCUACTT against Rorc	0.682
GGAAUGUGCCUAAGUUUGGTT against Ufc1	1.08
CCCGAUUACUGGAGUUAAATT against Kbtbd7	2.32 (active)
CCCUGGGCAGUUUGCAUGUTT against Dgcr2	0.815
GGCAUGUCUUAAUUUCAUUTT against Shisa2	0.333
GGGUUGGUAUAGCUUUCAGTT against Zfp619	-0.948

Sequence	z-score
GGAGCAGAUACCCUAGCCUTT against Mtx1	0.698
GGUUCUAGGCAGUUUGAUATT against Tlnrd1	1.64
CCUUAAGCAGAGUUCAAAGTT against Timm22	0.197
GGACCUGUUUGAGCAGAGGTT against Eps8l2	0.539
GCCGAUCCAUUUUUGGCUCTT against Mlxip	0.86
GGAAGAGCAUGAGUCGUUUTT against Scarb2	-0.122
GGAUGAAGGGACGAAUUCATT against Pcdha6	0.635
GGCUGUCCUUUUCCUCUUATT against Yipf6	1.49
GCCAACCAGGAUUUUACAATT against Fga	0.463
GGCAUGUUUCUUGACUUAATT against Coil	0.122
GCAGAAUUGAGUCACCCAATT against Sp1	-2.56 (active)
GGCAGCUGAAAGAAGAUCUTT against Dffa	3.21 (active)
GGAACUGGCCAAUUACUACTT against Rdm1	-1.29
GGUGCGAAGGAAAUUGCACTT against Mrps26	1
GCAAAACAUUUCCUGUCUGTT against Zfp316	-0.555
GGGUAGAAAAGUGCAAUUUTT against Has2	0.0317
GGAUGCAGAAGAUUUUGUGTT against Ptprcap	-0.704
CCUUGCAUUACUUCUAAAUTT against Aff2	0.29
GGUAAAUGGUUUAACUACGTT against Tmem117	-0.68
GGGAGUGAGUUCUGGAGUGTT against Capn2	0.815
GCCGUUUUAUUCACGUGAATT against Erp27	-1.36
CGGUUUCACGAAUUCCUCCTT against Scaper	-2.16 (active)

Sequence	z-score
GGCCGAGUACAAACGUGGATT against Atg9a	2.77 (active)
GCACUUCUUUGUGCAAAGCTT against Shfl	-0.311
GGAUUCUGGGCUGAAUGGGTT against Pcdh18	-0.491
GGUGCUUGUGGGUAACAAGTT against Rab33a	1.94
GCUAUGACCGGAGGUUCUATT against Morn5	0.555
GGACUUCACCAUCCACGAATT against Pgap2	0.622
GGUUAACCUGAGAAAAAUGTT against Mkrn1	0.734
GGCUUGACCUGCGUCUUCATT against 1700001P01Rik	0.736
GCAUUACUAAUCAAAGUGGTT against Abcb1b	-0.78
GGCUGUUAUACACUAUCUGTT against Tirap	-2.71 (active)
GCUCCAGAUGUUCAGAGCUTT against Fbxo9	-2.43 (active)
GGAAAUCUACAUCAUGGCUTT against Ift140	-2 (active)
GUCUGAACUUCUUAGCAUCTT against Uchl4	0.788
GGGUUAUGAAGAAGCUCCUTT against Olfr1262	-1.52
GGUAAAAACUUUCCUUUAGTT against Prph2	1.48
CCCGGUUGUCUGGAUAUGATT against Map3k3	-2.39 (active)
GGAAGCUUCAAGCCAUGGUTT against Creb3	-0.919
CCAGUUAAACACAUUAGCCTT against Mxra8	-0.373
GGAUAUGUUUGGUUAUUUCTT against Acbd4	-0.0997
CCGUUUCAUUUCAGGGAGGTT against Phf1	0.307
CGUCCAGUAUACGCUGGUUTT against Cdc45	5.41 (active)
GGUCUGGUCAUCUCAGUUUTT against Tmem159	3.53 (active)

Sequence	z-score
CCAAGUUUAACAUCCAGGGTT against Pfkm	-0.126
GGAGCUGAGAAACAAGAUUTT against Bspry	-0.972
GGACAGACUGAUUAAGAAATT against Paqr8	-0.569
GGUGGACAAGGAGAGGACUTT against H2-Q1	0.109
GCCUCUACUGGUUAUUUAATT against Slc22a15	2.09 (active)
GGAUCAUGCAAACCAAAGCTT against 4930522H14Rik	0.193
GGGAUACUCCAAGUUCCAUTT against Muc4	2.85 (active)
GGACAUUUUCUUUGGAAAATT against Ccnl1	0.194
CGACUUGAUUUCAAAACAUTT against Fbxl13	-0.981
GGCCAAGUUCCUUUGCAUATT against Lacc1	0.274
CCUUAGUAUGUAUGUGGUATT against Map10	-2.65 (active)
GGUAAUUAAUUCAAAGCAGTT against St8sia4	-0.851
CCUGACAUUCUUUAAUCCATT against Synb	0.6
GGAGCAAGACAUAUAGAAATT against Spsb2	2.26 (active)
GCUGUUUCAAAAGUCAUAUTT against Col11a1	1.96
CGAGCUUGCUAUCGGGAAGTT against Defb7	-0.902
CCAAUAUGAGACCAUCAUUTT against Sv2b	0.385
GGUUAAAUGCCCGCCAACATT against Eif2ak4	-0.876
GGCUUUGAGAUAUGAACAGTT against Arrdc2	2.53 (active)
GAGUCUUACAUCAAGAAGATT against 9230106D20Rik	0.538
GCCUACGUUACCUUGAUCCTT against Slc16a12	0.0774
GGUCAUCAAGCAGUGCUAUTT against Ncstn	4.32 (active)

Sequence	z-score
GGGAAGCCUUACUUAUUGGTT against Vmn1r53	1.25
GCUAACAAAUGUCAGCAUGTT against Popdc3	0.319
GGCAGAAGUCCAACUUCUUTT against Pirt	-0.363
GGAAAUGACGACUACCAAGTT against Tspyl4	2.74 (active)
CCCUGAGAUAGGCAAUGUGTT against Tceanc2	-1.57
GCUACAAGACUUUUACCAGTT against Tnfsf18	-0.0821
GGUCUACGCGCUCUAUGAATT against Gpr150	-1.03
GGAGAUCGACCUGUCUAUGTT against Cep164	0.988
GCCUUACAACAAGCAACACTT against Esrp1	-0.385
GGCUGUAAUUUUGAACAAUTT against Rnf17	-1.42
GCUUCUAGUCAACAUCCAGTT against Klf15	2.07 (active)
GGAAGACAAAGAUUCUAGUTT against Abcc1	-1.06
GCUGUCAAAUUAACCUGUGTT against Spin2c	-2.31 (active)
GGACAAGGCCAAGCUAUAATT against Cntnap2	-1.47
GCAUUUAGAAGAAUCCGCCTT against Hao2	2.01 (active)
GGAAACACGUCUCCUCCAUTT against Krt87	1.26
GCUUUGAGAACCUUGGUAATT against Rab9b	-0.652
GGAUUUAGGCUACUUUUUCTT against Art4	-0.387
GGAGGAACACAAGAUUUUCTT against Ppp2r5c	-0.322
